Laboratory results: PubChem BioAssay (EPA / NIEHS)
Some structures have more than one record in an assay (separate samples or runs), and their calls can disagree. Calls of active or inactive are those of the source. How the source made its calls: active means hit-call score of the fitted dose curve at least 0.9, where 1 is the maximum; inactive means score below 0.9.

read-out: Pselectin, SELP (gene 6403); assay: BSK_4H_Pselectin: BioMAP Diversity Plus: 4H Assay for Pselectin Biomarker Activity (AID 2283026); settings: primary human endothelial cells (HUVEC); actives raise or lower the signal
Description: BSK_4H is a cell-based, multiplexed-readout assay that uses umbilical vein endothelium, a human vascular primary cell, with measurements taken at 24 hours after chemical dosing in a 96-well plate.BSK_4H_Pselectin is an assay component measured in the BSK_4H assay. It measures P-Selectin antibody related to regulation of gene expression using ELISA technology.Data from the assay component BSK_4H_Pselectin was analyzed into 1 assay endpoint. This assay endpoint, BSK_4H_Pselectin, was analyzed with bidirectional fitting relative to DMSO as the negative control and baseline of activity. Using a type of binding reporter, gain or loss-of-signal activity can be used to understand changes in the signaling as they relate to the gene SELP. Furthermore, this assay endpoint can be referred to as a primary readout, because this assay has produced multiple assay endpoints where this one serves a signaling function. To generalize the intended target to other relatable targets, this assay endpoint is annotated to the cell adhesion molecules intended target family, where the subfamily is selectins.
The levels of cell surface (or secreted, indicated by the prefix "s") biomarker endpoints were measured by ELISA. Overt cytotoxicity to cells in confluent adherent cultures (all systems other than the BT system) was assessed by measuring total protein levels using sulforhodamine B (SRB) staining in parallel cultures at the time of biomarker measurements, indicated as SRB endpoints. For proliferation assays for adherent cell types, individual cell types are cultured at sub-confluence and relative cell numbers quantified by SRB staining at time points optimized for each system (48 h: 3C and CASM3C systems; 72 h: BT and HDF3CGF systems; 96 h: SAg system). SRB was performed by staining cells with 0.1% SRB after fixation with 10% TCA and reading wells at 560 nm.Viability and proliferation of PBMC (T cells) was quantified by Alamar Blue reduction for the SAg and BT systems. For PBMC viability (referred to as PBMC Cytotoxicity within the assay endpoint names), cells were plated (75,000/well in a 96-well plate) and then chemical samples added for 1 h before addition of activators, SEB and TSST-1 (20 ng/mL final concentration each). Cells were incubated for 90 h. Then, Alamar Blue (20 uL/well) (Invitrogen, Cat DAL1100) was added for 6 h, and the plates were read with a fluorescence microplate reader at 546/580 nm (excitation/emission). For PBMC proliferation, cells were plated and activated as above but incubated for only 16 h prior to addition of Alamar Blue. Plates were read after 6 h.

Structure (SMILES) | AC50 | outcome
COP(=S)(OC)SCn1nnc2ccccc2c1=O | 35.1 µM (active) | 
COC(=O)NC(=S)Nc1ccccc1NC(=S)NC(=O)OC |  | inactive
Cc1c(COC(=O)[C@@H]2[C@H](/C=C(\Cl)C(F)(F)F)C2(C)C)cccc1-c1ccccc1 | 12.3 µM (active) | 
CC(C)N1C(=O)c2ccccc2NS1(=O)=O |  | inactive
CC(C)(C)C(=O)C(Oc1ccc(Cl)cc1)n1cncn1 (stereo not given) |  | inactive
CC(C)Nc1nc(Cl)nc(NC(C)C)n1 |  | inactive
CS(=O)(=O)c1ccc(C(=O)C2C(=O)CCCC2=O)c([N+](=O)[O-])c1 |  | inactive
CC1(C)C(C(=O)OC(C#N)c2cccc(Oc3ccccc3)c2)C1(C)C (stereo not given) | 12.9 µM (active) | 
CNC(=O)Oc1cccc2ccccc12 | 16.7 µM (active) | 
CC1(C)CON(Cc2ccccc2Cl)C1=O |  | inactive
COCC(C)N(C(=O)CCl)c1c(C)csc1C (stereo not given) | 14.6 µM (active) | inactive
Nc1c(Cl)c(Cl)nc(C(=O)O)c1Cl |  | inactive
CS(=O)(=O)c1cc(C(F)(F)F)ccc1C(=O)c1cnoc1C1CC1 |  | inactive
CCC(C)n1c(=O)[nH]c(C)c(Br)c1=O (stereo not given) |  | inactive
O=C(Nc1ccccc1-c1ccc(Cl)cc1)c1cccnc1Cl |  | inactive
CCOc1cc(C(C)(C)C)ccc1C1COC(c2c(F)cccc2F)=N1 (stereo not given) | 22.2 µM (active) | 
Cc1ccc(N=CN(C)C=Nc2ccc(C)cc2C)c(C)c1 | 30 µM (active) | 
N#Cc1c[nH]cc1-c1cccc2c1OC(F)(F)O2 | 11.7 µM (active) | 
Nc1c(Cl)c(F)nc(OCC(=O)O)c1Cl |  | inactive
COP(=O)(OC)O/C(C)=C/C(=O)N(C)C |  | inactive

Structure (SMILES) | AC50 | outcome
CC(C)Oc1cccc(NC(=O)c2ccccc2C(F)(F)F)c1 |  | inactive
CCNP(=S)(OC)O/C(C)=C/C(=O)OC(C)C (stereo not given) |  | inactive
O=P(O)(O)CCCl |  | inactive
Nc1cnn(-c2ccccc2)c(=O)c1Cl |  | inactive
CSC(=O)c1c(C(F)F)nc(C(F)(F)F)c(C(=O)SC)c1CC(C)C | 15 µM (active) | 
CCCCOCN(C(=O)CCl)c1c(CC)cccc1CC | 21.9 µM (active) | 
COCc1cnc(C2=NC(C)(C(C)C)C(=O)N2)c(C(=O)O)c1 (stereo not given) |  | inactive
CN/C(=N\[N+](=O)[O-])NCc1cnc(Cl)s1 |  | inactive
CCOP(=O)(OCC)Oc1nc(Cl)c(Cl)cc1Cl | 18.5 µM (active) | 
CCOc1nc(F)cc2nc(S(=O)(=O)Nc3c(Cl)cccc3Cl)nn12 |  | inactive
O=C1C2CC=CCC2C(=O)N1SC(Cl)(Cl)Cl (stereo not given) | 23.9 µM (active) | 
Cc1nc(N(C)C)nc(OC(=O)N(C)C)c1C |  | inactive
CCCN(CC)CC1COC2(CCC(C(C)(C)C)CC2)O1 (stereo not given) |  | inactive
O=c1n(Cl)c(=O)n(Cl)c(=O)n1Cl |  | inactive
CN=C=S |  | inactive
CCCC(=NOCC)C1=C(O)CC(CC(C)SCC)CC1=O (stereo not given) |  | inactive
CCNC(=O)NC(=O)C(C#N)=NOC |  | inactive
O=C(O)c1c(Cl)ccc2cc(Cl)cnc12 |  | inactive
CCN(CC)c1nc(C)cc(OP(=S)(OC)OC)n1 |  | inactive
